Reference: PubChem BioAssay (Tox21)
Records with an inconclusive call do not appear. Active and inactive are the calls of the source. Unless noted, calls follow the shape of the full dose curve.

What was measured:
[1] = qHTS assay to identify small molecule agonists of the vitamin D receptor (VDR) signaling pathway - cell viability counter screen (AID 743224; active = well fitted curve in the direction sought with a large enough effect in the repeat runs; an effect the other way counts as inactive or inconclusive; also: series mostly up to about 63 µM; % is scaled to controls: 0 for no effect and ±100 for the full control effect; nearly all actives have a fitted effect of over 50% in size)
Outline: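 Compounds were pin-transferred onto VDR-bla cells plated 4 h earlier; following 16 h incubation at 37C, cell viability was quantified by CellTiter-Glo luminescence after 30 min at room temperature.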

[2] = qHTS assay to identify small molecule antagonists of the vitamin D receptor (VDR) signaling pathway - cell viability counter screen (AID 743225; active = well fitted curve in the direction sought with a large enough effect in the repeat runs; an effect the other way counts as inactive or inconclusive; also: % is scaled to controls: 0 for no effect and ±100 for the full control effect; nearly all actives have a fitted effect of over 50% in size)
Outline: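 HEK293T VDR-bla; cpd + 1a,25-(OH)2D3 3 nM final, 16 h 37C/5% CO2; B/G FRET substrate 2 h RT; then CellTiter-Glo 30 min RT, luminescence.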

[3] = qHTS assay to identify small molecule agonists of the NFkB signaling pathway (AID 1159509; active = well fitted curve in the direction sought with a large enough effect in the signal ratio in the repeat runs, not every such curve was filed as active; the % refers to the signal ratio; also: series mostly up to about 61 µM; % is scaled to controls: 0 for no effect and ±100 for the full control effect)
Outline: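 Agonist activity was read as beta-lactamase-driven FRET change (460 and 530 nm emission, 405 nm excitation) following 1.5 hr substrate loading at room temperature. Beforehand, ME-180 NFkB-bla reporter cells were treated with compounds for 5 hr at 37 C.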

[4] = qHTS assay to identify small molecule agonists of the NFkB signaling pathway - cell viability counter screen (AID 1159515); also: series mostly up to about 61 µM; % is scaled to controls: 0 for no effect and ±100 for the full control effect; nearly all actives have a fitted effect of over 55% in size
Outline: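 Parallel cytotoxicity counter screen in ME-180 cells carrying an NFkB-response-element beta-lactamase reporter, 2,000 cells/well. Compound exposure lasted 5 hr at 37 C, 5% CO2. Cell viability was quantified by CellTiter-Glo luminescence.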

[5] = qHTS assay to identify small molecule agonists of the endoplasmic reticulum stress response signaling pathway (AID 1159516; active = well fitted activation curve with a large enough effect in the signal ratio in the repeat runs, not every such curve was filed as active; the % refers to the signal ratio; also: % is scaled to controls: 0 for no effect and ±100 for the full control effect)
Outline: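 Using a HeLa line with an ESRE-driven beta-lactamase gene, agonist activity was measured by FRET substrate fluorescence (460 and 530 nm emission) after cells were treated with compounds for 5 hr at 37 C and 5% CO2.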

[6] = qHTS assay to identify small molecule agonists of the endoplasmic reticulum stress response signaling pathway - cell viability counter screen (AID 1159517);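 also: HeLa cells carrying an ER stress response element beta-lactamase reporter; series mostly up to about 61 µM; % is scaled to controls: 0 for no effect and ±100 for the full control effect; nearly all actives have a fitted effect of over 50% in size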
Outline: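 In parallel with the ESRE reporter read, cytotoxicity was scored by CellTiter-Glo luminescence (30 min, room temperature) on HeLa ESRE-bla cells dosed for 5 hr.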

[7] = target: Nuclear receptor ROR-gamma (Homo sapiens) (UniProt P51449); experiment: qHTS assay to identify small molecule antagonists of the retinoid-related orphan receptor gamma (ROR-gamma) signaling pathway (AID 1159521; active = well fitted curve in the direction sought with a large enough effect in the repeat runs; an effect the other way counts as inactive or inconclusive;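 also: CHO cells with doxycycline inducible ROR-gamma driving an RORE luciferase reporter; top concentration of the series differs between compounds; % is scaled to controls: 0 for no effect and ±100 for the full control effect; nearly all actives have a fitted effect of over 50% in size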)
Outline: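 Cells were plated, rested 4 h at 37 C, exposed to compounds for 2 h, then given 1 uM final doxycycline hyclate to induce RORγ expression. After 16 h, ONE-Glo luminescence from the ROR response element reporter was measured.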

[8] = qHTS assay to identify small molecule agonists of the AP-1 signaling pathway - cell viability counter screen (AID 1159525); also: nearly all actives have a fitted effect of over 55% in size
Outline: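 Same-well cytotoxicity counter screen of the Tox21 10K library in ME-180 cells. The readout is ATP-dependent luminescence after 5 h compound treatment. Data are normalised to DMSO and tetra n-octyl ammonium bromide controls.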

[9] = qHTS assay to identify small molecule agonists of the AP-1 signaling pathway (AID 1159526); also: % is scaled to controls: 0 for no effect and ±100 for the full control effect
[10] = qHTS assay to identify small molecule antagonists of the retinoid-related orphan receptor gamma (ROR-gamma) signaling pathway - cell viability counter screen (AID 1159520; active = well fitted curve in the direction sought with a large enough effect in the repeat runs; an effect the other way counts as inactive or inconclusive)
Outline: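 Tet-on ROR gamma CHO cells were given compounds for 2 hr, then doxycycline hyclate at 1 uM final, and incubated 16 hr at 37 C. Viability was measured as ATP content by CellTiter-Glo luminescence.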

C[C@]12C=CC(=O)C=C1CC[C@@H]1[C@@H]2CC[C@@]2(C)[C@H]1CC[C@]2(C)O
inactive: Potency [1] | Potency [2] | outcome [3] | outcome [4] | outcome [5] | Potency [6] | Potency [7] | Potency [8] | outcome [9]

CC(=NC#N)N(C)Cc1ccc(Cl)nc1
inactive: Potency [2] | outcome [3] | outcome [4] | outcome [5] | Potency [6] | Potency [10] | Potency [7] | Potency [8] | outcome [9]

c1ccc2c(c1)CCNC2
inactive: Potency [2] | outcome [3] | outcome [4] | outcome [5] | Potency [6] | Potency [10] | Potency [7] | Potency [8] | outcome [9]

CC(C)(N)Cc1ccc(Cl)cc1
inactive: Potency [1] | Potency [2] | outcome [3] | outcome [4] | outcome [5] | Potency [7] | Potency [8] | outcome [9]

CNC(=O)Oc1cc(C)c(N(C)C)c(C)c1
inactive: Potency [2] | outcome [3] | outcome [4] | outcome [5] | Potency [6] | Potency [7] | Potency [8] | outcome [9]

NCC1(CC(=O)O)CCCCC1
inactive: Potency [1] | outcome [3] | outcome [5] | Potency [6] | Potency [10] | Potency [7] | Potency [8] | outcome [9]

O=[N+]([O-])CCO
inactive: Potency [1] | outcome [3] | outcome [4] | outcome [5] | Potency [10] | Potency [7] | Potency [8] | outcome [9]

BrCc1ccc(Br)cc1
inactive: Potency [1] | Potency [2] | outcome [3] | outcome [4] | outcome [5] | Potency [10] | Potency [7] | Potency [8] | outcome [9]

CCOP(=S)(OCC)SCCl
inactive: Potency [2] | outcome [3] | outcome [4] | outcome [5] | Potency [6] | Potency [7] | Potency [8] | outcome [9]

NCCOS(=O)(=O)O
inactive: Potency [1] | Potency [2] | outcome [3] | outcome [4] | outcome [5] | Potency [10] | Potency [7] | Potency [8] | outcome [9]

N#CC(Br)(Br)C(N)=O
inactive: Potency [1] | Potency [2] | outcome [3] | outcome [4] | outcome [5] | Potency [10] | Potency [7] | Potency [8] | outcome [9]

CCN[C@H](C)Cc1cccc(C(F)(F)F)c1
inactive: Potency [2] | outcome [3] | outcome [4] | outcome [5] | Potency [7] | Potency [8] | outcome [9]

CCCCCCCC(=O)Cl
inactive: Potency [2] | outcome [3] | outcome [4] | outcome [5] | Potency [10] | Potency [7] | Potency [8] | outcome [9]

S=C=S
inactive: Potency [2] | outcome [3] | outcome [4] | outcome [5] | Potency [10] | Potency [7] | Potency [8] | outcome [9]

O=CCCl
inactive: Potency [2] | outcome [3] | outcome [4] | outcome [5] | Potency [10] | Potency [7] | Potency [8] | outcome [9]

O=C(NC(=O)c1c(F)cccc1F)Nc1cc(Cl)c(F)c(Cl)c1F
inactive: Potency [1] | outcome [3] | outcome [4] | outcome [5] | Potency [10] | Potency [7] | Potency [8] | outcome [9]

CN(C)C(=O)Oc1cc(OC(=O)N(C)C)cc(C(O)CNC(C)(C)C)c1 (stereo unspecified)
inactive: Potency [1] | Potency [2] | outcome [3] | outcome [5] | Potency [6] | Potency [10] | Potency [7] | Potency [8] | outcome [9]

CCCCCCC(=O)CCCCCC/C=C/C[C@@H](O)[C@H](O)[C@@](N)(CO)C(=O)O
inactive: Potency [1] | Potency [2] | outcome [3] | outcome [4] | outcome [5] | activity, negative = cytotoxicity [10] 4.11% [at 19 µM] | activity change, negative = inhibition [7] -12.3% [at 19 µM] | viability change, negative = cytotoxic [8] -3.45% [at 15.8 µM] | activation [9] -2.3% [at 15.8 µM]
